# Assays:
# Test in all cases: PBM binding z-score (relative to random genomic background probes); higher = stronger binding; sequences stand for … in GC…GCGATTGACAGCGTAGAATGAAGG
# [1] = system: FXR:RXRa (NR concentration 270 nM, RXRa partner concentration 90 nM)
# Procedure, shortened: (§1)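 Ligand-free nuclear receptor dimers were applied to custom Agilent 4×180K protein-binding microarrays whose double-stranded probes carried direct-repeat seeds, single-nucleotide variants, half-site ablations and random human genomic background sequences in 34-nt variable regions. Incubation lasted 1 h. Binding z-scores were computed against the random background probes from regression-normalized fluorescence.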
# [2] = system: LXRa:RXRa (NR concentration 270 nM, RXRa partner concentration 90 nM)
# Procedure, shortened: as §1
# [3] = system: LXRa homodimer (NR concentration 270 nM)
# Procedure, shortened: as §1
# [4] = system: LXRb:RXRa (NR concentration 270 nM, RXRa partner concentration 90 nM)
# Procedure, shortened: as §1
# [5] = system: LXRb homodimer (NR concentration 270 nM)
# Procedure, shortened: as §1
# [6] = system: PPARa:RXRa (NR concentration 270 nM, RXRa partner concentration 90 nM)
# Procedure, shortened: as §1
# [7] = system: PPARg:RXRa (NR concentration 180 nM, RXRa partner concentration 90 nM)
# Procedure, shortened: as §1
# [8] = system: PPARg:RXRa 270nM:90nM, anti-RXR (NR concentration 270 nM, RXRa partner concentration 90 nM)
# Procedure, shortened: as §1
# [9] = system: PPARg:RXRa 30nM:10nM, anti-RXR (NR concentration 30 nM, RXRa partner concentration 10 nM)
# Procedure, shortened: as §1
# [10] = system: PPARg:RXRa 90nM:30nM, anti-RXR (NR concentration 90 nM, RXRa partner concentration 30 nM)
# Procedure, shortened: as §1
# [11] = system: PPARg:RXRa DBDmut IVT, anti-RXR (DBD mutation: RXRa K156A/R161A, NR concentration 270 nM, RXRa partner concentration 90 nM)
# Procedure, shortened: as §1
# [12] = system: PPARg:RXRa IVT, anti-PPARg (NR concentration 270 nM, RXRa partner concentration 90 nM)
# Procedure, shortened: as §1
# [13] = system: PPARg DBDmut:RXRa IVT, anti-PPARg (DBD mutation: PPARg1 K132A/R137A, NR concentration 270 nM, RXRa partner concentration 90 nM)
# Procedure, shortened: as §1
# [14] = system: PPARg DBDmut IVT, anti-PPARg (DBD mutation: PPARg1 K132A/R137A, NR concentration 270 nM)
# Procedure, shortened: as §1
# [15] = system: PPARg homodimer (NR concentration 180 nM)
# Procedure, shortened: as §1
# [16] = system: PXR:RXRa (NR concentration 270 nM, RXRa partner concentration 90 nM)
# Procedure, shortened: as §1
# [17] = system: PXR homodimer (NR concentration 270 nM)
# Procedure, shortened: as §1
# [18] = system: RARa:RXR (NR concentration 270 nM, RXRa partner concentration 90 nM)
# Procedure, shortened: as §1
# [19] = system: RARa homodimer (NR concentration 270 nM)
# Procedure, shortened: as §1
# [20] = system: RARb:RXRa (NR concentration 270 nM, RXRa partner concentration 90 nM)
# Procedure, shortened: as §1
Sequence,PBM binding z-score [1],PBM binding z-score [2],PBM binding z-score [3],PBM binding z-score [4],PBM binding z-score [5],PBM binding z-score [6],PBM binding z-score [7],PBM binding z-score [8],PBM binding z-score [9],PBM binding z-score [10],PBM binding z-score [11],PBM binding z-score [12],PBM binding z-score [13],PBM binding z-score [14],PBM binding z-score [15],PBM binding z-score [16],PBM binding z-score [17],PBM binding z-score [18],PBM binding z-score [19],PBM binding z-score [20]
CCTACTGGGCCAAAGTCATTGATCAGTCAAAGCA,-0.681,-0.266,-0.412,-0.243,-1.2,0.687,1.42,2.53,0.485,1.74,4.29,3.6,-0.537,-0.517,-0.302,-0.584,-0.623,-0.335,-1.15,0.121
TCTAGTTGGTCACGGTGGTCACACACGACGGGTA,-0.0806,0.249,-0.00168,0.395,0.0154,1,1.15,2.15,3.17,2.47,2.21,3.35,1.54,0.923,0.94,0.537,-0.191,0.741,-0.155,1.93
CCTACTGGGCCAAAAGTCATTGATTCCAATGCTC,-0.29,0.0265,-0.0792,0.111,-0.713,3.54,7.06,7.89,8.84,9.3,4.9,4.42,-0.0689,-0.159,0.216,-0.153,-0.589,0.273,0.25,0.447
CCTACTGGGCCAAGGTCCTTGATCAGTCAAAGCA,-2.77,-0.638,-0.83,-0.659,-1.31,0.607,0.83,1.73,-0.152,0.845,3.51,3.4,-1.28,-1.15,-0.287,-0.74,-0.766,-0.787,-1.65,0.256
TCTAGTTGGTCGAAGGTCACACACTCGAAATGCG,2.91,3.2,1.24,3.38,0.802,4.57,7.43,7.58,6.89,7.98,1.87,3.68,1.01,1.13,3.06,3.66,1.06,4.17,1.25,3.51
TCATATAGGCAAAAGGTGAAAGTCGGTGTGGTAA,1.44,1.54,-0.253,1.6,-0.167,4.76,7.39,6.76,6.88,8.15,3.66,3.79,0.358,-0.517,1.39,1.27,0.0545,1.81,0.897,1.81
GCGACTGGGGCAAAGCAGATTACCATAAGGTTGG,-0.443,-0.606,-0.499,-0.352,-0.97,0.454,1.36,0.951,0.202,0.481,4.66,3.29,-0.663,-0.34,-0.207,-0.451,-0.273,-0.203,-0.607,0.381
CCTTACGGGTCGCTCCAGGTTATAGCATCGGAGT,1.38,2.13,-0.172,0.57,-0.524,1.24,0.136,0.211,-0.551,-0.391,0.145,0.244,-1.18,-0.791,0.495,1.93,-0.171,1.02,-0.313,1.22
CCTCGGAGGACAACAGGAGGTCAGAACTGCCAGA,0.84,1.86,1.93,1.49,-0.518,1.78,0.525,-0.182,-0.754,-0.55,0.236,0.269,-1.45,-1.02,1.52,1.92,0.393,2.08,0.134,2.68
AAAACAGGGTCACTAGGCCAGAGTAGGTACGAAT,6.63,4.02,-0.0117,4,0.509,6.07,8.29,7.23,4.36,6.34,5.29,6.57,2.03,1.25,2.68,3.58,0.329,4.8,1.21,4.18
CGGCCAAGGTCAAGGTCAGTGAAAGAGACTCGAA,7.61,5.58,0.407,4.63,0.323,6.12,6.44,6.23,2.33,4.85,3.44,4.67,0.246,-0.532,3.93,5.02,0.799,5.17,1.18,5.71
TCTGCTAGGTCAGTTGGTCACCTAACGAGCTGCC,1.06,0.728,-0.345,0.685,0.632,1.69,1.03,2.1,1.38,1.75,2.8,3.77,1.37,0.817,0.461,0.216,-0.932,0.734,-1.21,3.44
GCGACTGGGGCAAAGCAGGTTACCATCAGGTTGG,0.219,0.0244,-0.624,0.0908,-1.13,1.24,0.987,1.13,-0.557,0.405,3.88,3.6,-0.221,-0.906,0.147,0.343,-0.136,0.899,-1.19,0.889
TTACCAAGGTGAACGTCGTTGATCCCTCTGTAGA,0.766,0.802,-0.455,1.01,-0.681,1.99,0.984,1.25,0.514,1.07,2.54,3.17,0.0811,1.09,0.021,0.627,-0.305,1.26,-0.00319,1.77
CTCGAAAGTTCGTGCTCAGGTGAGTATACCAAAC,0.841,1,0.162,1.03,-0.134,1.39,-0.262,0.502,0.0705,0.433,-0.18,0.443,-0.211,0.0374,0.564,1.4,0.241,1.64,-0.0689,2.06
TCTAGTTGGTCAATGGTCACACACTCGAAATGCG,0.812,0.861,0.28,0.966,0.461,1.74,2.89,4.7,4.08,4.79,2.15,2.54,0.677,1.19,1.32,0.698,-0.0663,0.893,0.846,1.62
ACTACCAGGCCAAGGGTCACTCAAGATTAGTCCG,2.84,3.11,0.63,3.41,0.443,5.06,8.68,7.51,6.65,7.73,1.41,4.54,0.921,-0.0701,2.3,3.38,0.474,4.11,1.31,3.78
ACAAGCAGGCCAAGGGTCACTCAAGATTAGTCCG,2.26,2.92,0.0513,2.56,-0.322,4.58,8.28,7.67,6.24,7.51,1.27,3.95,0.299,-0.852,2.21,3.26,-0.154,4.08,0.779,3.47
AGAACGAGGGCAATGAGTTGATATCACGGGTGGC,0.383,0.334,-0.363,-0.00546,-0.245,1.52,1.86,1.07,0.219,0.833,3.27,2.39,0.947,-0.37,0.0848,1.68,4.4,0.557,-0.0418,1.95

# Source: the supplement of paper PMC6555819
